Results filed as inconclusive are left out. Entries that show only a call come without a potency. The source made the active and inactive calls. Unless noted, calls come from the whole dose curve; as a rule, active = well fitted curve in the direction sought with a large enough effect in the repeat runs; inconclusive = weak or mixed curves; inactive = no such curve, though single readings can be large; an effect the other way counts as inactive or inconclusive.
Legend:
[1] = qHTS assay for small molecule agonists of the p53 signaling pathway (AID 651631; calls by dose curve; note: nearly all actives have a fitted effect of over 15% in size)
Summary of the method: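 Beta-lactamase reporter activity under p53 response elements was quantified in HCT-116 cells by FRET fluorescence, following 16 h incubation with test compounds at 37 °C and 2 h substrate development at room temperature.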

[2] = qHTS assay for small molecules that induce genotoxicity in human embryonic kidney cells expressing luciferase-tagged ATAD5 (AID 651632); note: nearly all actives have a fitted effect of over 15% in size
Summary of the method: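 HEK293T cells carrying a luciferase reporter tagged to ATAD5 were exposed to compound or DMSO vehicle for 16 hr at 37C, 5% CO2. Amplite was added, and after 30 min at room temperature luciferase activity was read as a marker of ATAD5 induction.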

[3] = qHTS assay for small molecule agonists of the p53 signaling pathway - cell viability (AID 651633; calls by dose curve;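 note: p53RE-bla HCT reporter cells with a stable beta-lactamase p53 reporter; nearly all actives have a fitted effect of over 30% in size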)
Summary of the method: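 Viability counter-read: CellTiter-Glo luminescence (30 min, room temperature) in the same p53RE-bla plates. These plates had been exposed to compounds for 16 h at 37 C.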

[4] = qHTS assay for small molecules that induce genotoxicity in human embryonic kidney cells expressing luciferase-tagged ATAD5 - cell viability (AID 651634; calls by dose curve; note: nearly all actives have a fitted effect of over 25% in size)
Summary of the method: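 HEK293T cells expressing luciferase-tagged ATAD5 were exposed to compound or DMSO for 15.5 hr at 37C, 5% CO2. Viability was then read as live-cell protease activity by CellTiter-Fluor fluorescence after 30 min at 37C.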

[5] = qHTS assay for small molecule disruptors of the mitochondrial membrane potential - cell viability (AID 720634; calls by dose curve;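 note: human HepG2 liver cancer cells; nearly all actives have a fitted effect of over 20% in size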)
Summary of the method: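 HepG2 cells seeded overnight at 37 C, then exposed to compound or DMSO for 1 hr at 37 C, 5% CO2. m-MPI dye added, then CellTiter-Glo for 30 min at room temperature; viability read as ATP luminescence.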

[6] = qHTS assay for small molecule disruptors of the mitochondrial membrane potential (AID 720635); note: potency is the fitted concentration of half-maximal effect
Summary of the method: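 Mitochondrial membrane potential tracked with Mito-MPS dye, red aggregates (ex 540/em 590 nm) against green monomers (ex 490/em 535 nm). Compound treatment 1 hr at 37C, dye 30 min in HepG2.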

[7] = qHTS assay to test for compound auto fluorescence at 590 nm (red) in HepG2 cells (AID 720674)
Summary of the method: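 Red autofluorescence (Ex/Em 540/590 nm, Rose Bengal sodium equivalents) was measured in HepG2 cells, 2,000 per well in MEM plus 10% FBS, plated overnight at 37 C. Readings were taken 1 hr after adding 23 nL compound or DMSO, at 37 C and 5% CO2.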

[8] = qHTS assay to test for compound auto fluorescence at 535 nm (green) in HepG2 cells (AID 720675)
[9] = qHTS assay to test for compound auto fluorescence at 460 nm (blue) in HEK293 cells (AID 720678)
Summary of the method: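 Blue-channel (Ex/Em 405/460 nm) intensity measured in HEK293 cultures after overnight compound exposure at 37C; signal expressed relative to triamterene. Cells plated 2,000 per well in 10% dialyzed FBS medium and allowed 4-5 hr to attach.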

[10] = qHTS assay to test for compound auto fluorescence at 590 nm (red) in HEK293 cells (AID 720679)
Summary of the method: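 Red-channel autofluorescence (Ex/Em 540/590 nm; Rose Bengal sodium reference) was measured after overnight 37C, 5% CO2 exposure of attached HEK293 cells, 2,000 per well in medium with 10% dialyzed FBS.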

[11] = qHTS assay to test for compound auto fluorescence at 535 nm (green) in HEK293 cells (AID 720680)
[12] = qHTS assay to test for compound auto fluorescence at 460 nm (blue) in HEK293 cell free culture (AID 720681)
Summary of the method: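 Blue fluorescence (Ex 405/Em 460 nm, triamterene-equivalent) was read immediately after pin transfer of compound or DMSO into medium (DMEM, 10% FBS) without cells.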

[13] = qHTS assay to test for compound auto fluorescence at 535 nm (green) in HEK293 cell free culture (AID 720682)
Summary of the method: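 Each library compound, or DMSO control, is added by pintool to medium alone, comprising DMEM and 10% FBS. Emission at 535 nm following 485 nm excitation is quantified against fluorescein.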

[14] = qHTS assay to test for compound auto fluorescence at 590 nm (red) in HEK293 cell free culture (AID 720683)
Summary of the method: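 Red-channel autofluorescence of compounds in culture medium (DMEM, 10% FBS), no cells, measured at 540/590 nm. Rose Bengal sodium is the reference fluorophore for equivalence.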

[15] = qHTS assay to test for compound auto fluorescence at 590 nm (red) in HepG2 cell free culture (AID 720684)
Summary of the method: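 Plate contents were MEM with 10% FBS plus test compound or DMSO, no cells. Fluorescence was recorded with 540 nm excitation and 590 nm emission.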

[16] = qHTS assay to test for compound auto fluorescence at 460 nm (blue) in HepG2 cell free culture (AID 720685)
Summary of the method: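 Compound (23 nL) or DMSO pinned into cell-free MEM with 10% FBS; blue fluorescence read at 405/460 nm excitation/emission, expressed as auto-fluorescence equivalency to triamterene.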

[17] = qHTS assay to test for compound auto fluorescence at 535 nm (green) in HepG2 cell free culture (AID 720686)
[18] = qHTS assay to test for compound auto fluorescence at 460 nm (blue) in HepG2 cells (AID 720687)
Summary of the method: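 Blue-channel autofluorescence (Ex/Em 405/460 nm, triamterene-equivalent) was measured after 1 hr compound exposure at 37 C, 5% CO2. Cells were HepG2, plated overnight at 37 C in MEM plus 10% FBS.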

[19] = biological target: Glucocorticoid receptor (Homo sapiens) (UniProt P04150); experiment: qHTS assay to identify small molecule agonists of the glucocorticoid receptor (GR) signaling pathway (AID 720691; active = well fitted activation curve with a large enough effect in the signal ratio in the repeat runs, not every such curve was filed as active; the % refers to the signal ratio); settings: GR-bla HeLa, beta-lactamase reporter ratio, 18 h; activation: at 62.4 µM (top of the series)
Summary of the method: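 GR-bla HeLa cells (beta-lactamase reporter under glucocorticoid response element) were plated 4 h at 37 C/5% CO2, given compounds in DMSO, and incubated 18 h at 37 C. LiveBLAzer B/G FRET substrate was added for 2 h at room temperature, then fluorescence intensity read.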

[20] = biological target: Glucocorticoid receptor (Homo sapiens) (UniProt P04150); experiment: qHTS assay to identify small molecule antagonists of the glucocorticoid receptor (GR) signaling pathway (AID 720692; active = well fitted inhibition curve with a large enough effect in the signal ratio in the repeat runs, not every such curve was filed as active; the % refers to the signal ratio)
Summary of the method: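 GR-bla HeLa cells (beta-lactamase reporter under glucocorticoid response element) were pre-plated 4 h at 37 C, treated with compounds plus 5 nM dexamethasone (final) for 18 h, then read by LiveBLAzer B/G FRET fluorescence after 2 h.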

Glucocorticoid receptor (Homo sapiens), sequence (P04150 whole entry, looked up): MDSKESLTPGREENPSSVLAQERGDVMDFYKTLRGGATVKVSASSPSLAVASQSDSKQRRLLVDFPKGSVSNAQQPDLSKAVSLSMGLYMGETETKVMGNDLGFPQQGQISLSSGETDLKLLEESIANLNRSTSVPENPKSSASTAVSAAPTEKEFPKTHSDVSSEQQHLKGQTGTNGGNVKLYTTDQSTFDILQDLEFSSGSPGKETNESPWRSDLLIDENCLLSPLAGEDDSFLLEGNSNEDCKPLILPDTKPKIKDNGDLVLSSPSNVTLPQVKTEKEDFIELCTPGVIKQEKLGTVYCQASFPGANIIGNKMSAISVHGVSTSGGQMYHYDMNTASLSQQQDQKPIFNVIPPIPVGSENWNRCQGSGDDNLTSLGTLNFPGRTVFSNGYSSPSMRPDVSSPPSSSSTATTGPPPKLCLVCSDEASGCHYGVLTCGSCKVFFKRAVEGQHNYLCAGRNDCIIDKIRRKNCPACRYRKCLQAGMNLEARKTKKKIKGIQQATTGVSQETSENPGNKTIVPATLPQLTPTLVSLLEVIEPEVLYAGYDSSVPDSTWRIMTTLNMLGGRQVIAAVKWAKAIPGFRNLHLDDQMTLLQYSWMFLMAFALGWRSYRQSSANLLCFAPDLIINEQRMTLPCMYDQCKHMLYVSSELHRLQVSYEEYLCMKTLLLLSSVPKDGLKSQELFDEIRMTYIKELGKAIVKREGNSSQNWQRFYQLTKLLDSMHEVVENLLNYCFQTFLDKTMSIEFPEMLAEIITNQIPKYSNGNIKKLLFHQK

| Structure (SMILES) | Potency [1] | Potency [2] | Potency [3] | Potency [4] | Potency [5] | Potency [6] | outcome [7] | Potency [8] | Potency [9] | outcome [10] | outcome [11] | Potency [12] | outcome [13] | outcome [14] | outcome [15] | Potency [16] | Potency [17] | Potency [18] | Potency [19] | Potency [20] |
| --- | --- | --- | --- | --- | --- | --- | --- | --- | --- | --- | --- | --- | --- | --- | --- | --- | --- | --- | --- | --- |
| CC(C)(O/N=C(\C(=O)N[C@@H]1C(=O)N2C(C(=O)[O-])=C(C[n+]3ccccc3)CS[C@H]12)c1csc(N)n1)C(=O)O | inactive | inactive | inactive | inactive | inactive | inactive | inactive | inactive | inactive | inactive | inactive | inactive | inactive | inactive | inactive | inactive | inactive | inactive | inactive | – |
| C[C@@H]1O[C@@H]1P(=O)(O)O | inactive | inactive | inactive | inactive | inactive | inactive | inactive | inactive | inactive | inactive | inactive | inactive | inactive | inactive | inactive | inactive | inactive | inactive | inactive | inactive |
| NC(=O)c1cc[n+](CC2=C(C(=O)O)N3C(=O)[C@@H](NC(=O)C(c4ccccc4)S(=O)(=O)[O-])[C@H]3SC2)cc1 (some centres undefined) | inactive | inactive | inactive | inactive | inactive | inactive | inactive | inactive | inactive | inactive | inactive | inactive | inactive | inactive | inactive | inactive | inactive | inactive | – | – |
| O=C(O)c1cc(=O)c2c3nc4ccccc4oc-3cc(=O)c2[nH]1 | inactive | inactive | inactive | inactive | inactive | 21.1 µM (active) | inactive | inactive | inactive | inactive | inactive | inactive | inactive | inactive | inactive | inactive | inactive | inactive | inactive | – |
| Oc1ccc(Cl)c2c1CCC2 | inactive | inactive | inactive | inactive | inactive | 24.8 µM (active) | inactive | inactive | inactive | inactive | inactive | inactive | inactive | inactive | inactive | inactive | inactive | inactive | inactive | – |
| CC(=NCc1ccccc1)c1ccccc1O | inactive | inactive | inactive | inactive | inactive | inactive | inactive | inactive | inactive | inactive | inactive | inactive | inactive | inactive | inactive | inactive | inactive | inactive | – | – |
| CO/N=C(\C(=O)N[C@@H]1C(=O)N2C(C(=O)[O-])=C(C[n+]3ccc(N)n3CCO)CS[C@H]12)c1csc(N)n1 | inactive | inactive | inactive | inactive | inactive | inactive | inactive | inactive | inactive | inactive | inactive | inactive | inactive | inactive | inactive | inactive | inactive | inactive | inactive | inactive |
| CCN(CC)C(=O)[C@]1(c2ccccc2)C[C@@H]1CN | inactive | inactive | inactive | inactive | inactive | inactive | inactive | inactive | inactive | inactive | inactive | inactive | inactive | inactive | inactive | inactive | inactive | inactive | inactive | inactive |
| CC[C@H]1OC(=O)C[C@@H](O)[C@H](C)[C@@H](O[C@@H]2O[C@H](C)[C@@H](O[C@H]3C[C@@](C)(O)[C@@H](O)[C@H](C)O3)[C@H](N(C)C)[C@H]2O)[C@@H](CC=O)C[C@@H](C)C(=O)/C=C/C(C)=C/[C@@H]1CO[C@@H]1O[C@H](C)[C@@H](O)[C@@H](OC)[C@H]1OC | inactive | inactive | inactive | inactive | inactive | inactive | inactive | inactive | inactive | inactive | inactive | inactive | inactive | inactive | inactive | inactive | inactive | inactive | – | – |
| Cc1cc(C(=O)NCCc2ccc(S(=O)(=O)NC(=O)NN3CCCCCC3)cc2)no1 | inactive | inactive | inactive | inactive | inactive | inactive | inactive | inactive | inactive | inactive | inactive | inactive | inactive | inactive | inactive | inactive | inactive | inactive | – | – |
| CCC(O)c1ccccc1 (centres undefined) | inactive | inactive | inactive | inactive | inactive | inactive | inactive | inactive | inactive | inactive | inactive | inactive | inactive | inactive | inactive | inactive | inactive | inactive | inactive | inactive |
| O=C(O)/C=C/C(O)c1ccc(Cl)cc1 (centres undefined) | inactive | inactive | inactive | inactive | inactive | inactive | inactive | inactive | inactive | inactive | inactive | inactive | inactive | inactive | inactive | inactive | inactive | inactive | inactive | inactive |
